Test results reported in PubChem BioAssay AID1159580 (chemical genetic matrix, 2015).
In all, about 5,500 compounds went through this assay and about 2,000 (36%) were called active. About 18% were inconclusive and are not listed. Cut-off read from the data, not from the text of the source: active = normalized growth mostly below about 0.91 (no sharp cut-off); inconclusive = no clear call, values can overlap the other calls; inactive = mostly above about 0.92. Some of the results follow.

Assay: chemical genetic growth profiling, strain panel (AID 1159580);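 note: tested at 20 µM; growth read once vehicle control cultures reached saturation at 30 °C; 1 = growth at the plate median or of vehicle wells; lower values mean less growth of the strain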
Conditions: growth OD

Measured: normalized growth

Nc1ccc(-n2nc(C(F)(F)F)cc2C(F)(F)F)cc1
inactive: S. cerevisiae deletion strains, locus YAL013W, strain DEP1, stronger effect = lower value 1 | S. cerevisiae deletion strains, locus YBR229C, strain ROT2, stronger effect = lower value 0.986 | S. cerevisiae deletion strains, locus YDL101C, strain DUN1, stronger effect = lower value 1 | S. cerevisiae deletion strains, locus YDR150W, strain NUM1, stronger effect = lower value 0.902 | S. cerevisiae deletion strains, locus YEL061C, strain CIN8, stronger effect = lower value 0.998 | S. cerevisiae deletion strains, locus YGR078C, strain PAC10, stronger effect = lower value 1.01 | S. cerevisiae deletion strains, locus YGR229C, strain SMI1, stronger effect = lower value 0.99 | S. cerevisiae deletion strains, locus YHR087W, strain rtc3, stronger effect = lower value 1.01 | S. cerevisiae deletion strains, locus YJR043C, strain POL32, stronger effect = lower value 0.992 | S. cerevisiae deletion strains, locus YJR075W, strain HOC1, stronger effect = lower value 0.938 | S. cerevisiae deletion strains, locus YLR039C, strain RIC1, stronger effect = lower value 0.842 | S. cerevisiae deletion strains, locus YLR058C, strain SHM2 (second series), stronger effect = lower value 0.975 | S. cerevisiae deletion strains, locus YLR262C, strain YPT6, stronger effect = lower value 0.904 | S. cerevisiae deletion strains, locus YML094W, strain GIM5, stronger effect = lower value 0.975 | S. cerevisiae deletion strains, locus YMR219W, strain ESC1, stronger effect = lower value 0.986 | S. cerevisiae deletion strains, locus YMR263W, strain SAP30, stronger effect = lower value 0.963 | S. cerevisiae deletion strains, locus YNL153C, strain GIM3, stronger effect = lower value 1 | S. cerevisiae deletion strains, locus YNL298W, strain CLA4 (second series), stronger effect = lower value 0.855 | S. cerevisiae deletion strains, locus YNL322C, strain KRE1, stronger effect = lower value 0.969 | S. cerevisiae deletion strains, locus YNR030W, strain Alg12, stronger effect = lower value 0.951 | S. cerevisiae deletion strains, locus YOL006C, strain TOP1, stronger effect = lower value 0.866 | S. cerevisiae deletion strains, locus YPL055C, strain LGE1, stronger effect = lower value 0.929 | S. cerevisiae deletion strains, locus YPR135W, strain CTF4, stronger effect = lower value 0.694 | S. cerevisiae strains, strain wild type, stronger effect = lower value 0.974
active: S. cerevisiae deletion strains, locus YHR030C, strain SLT2, stronger effect = lower value 0.661 | S. cerevisiae deletion strains, locus YLR085C, strain ARP6, stronger effect = lower value 0.603 | S. cerevisiae deletion strains, locus YPL241C, strain CIN2, stronger effect = lower value 0.825
